The campaign covered roughly 1,400 compounds. About 560 (40%) were called active. So high a share suggests a set chosen from earlier hits. Some of the results follow. Values without a mark were called inactive.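 The calls were made as follows: active = mean inhibition over duplicate tests at 10 µM above 50%; inactive = the rest.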

This assay in a line: ASC/caspase-1 reporter retest in S. cerevisiae at one dose, specificity check for NALP1 project (AID 488857). To be noted: S. cerevisiae ASC/Caspase-1, beta-galactosidase luminescence, 24 h; at 10 µM; hits give high values.
Broadly, the inhibition is the percentage by which the read-out fell short of the control. In the case of `CNc1ccccc(-c2ccc3ccccc3n2)c1=O`, the inhibition was 39.4%.

Consider `O=[N+]([O-])c1ccc(OCC(O)CN2CCN(c3ccccc3F)CC2)cc1` (configuration not stated), for which the inhibition was 51.8% (active).

`CCCCNC(=O)Nc1nnc(-c2ccc(Cl)cc2)o1`: the inhibition was 54.4% (active).

For the compound `CCN1CCN(c2cc(C(C)C)nc3c(-c4ccccc4)c(C)nn23)CC1`, the inhibition was 52.5% (active).

Regarding `O=S(=O)(c1ccc(Br)cc1)N1CCCN(Cc2cccc(F)c2)CC1`, the inhibition is 61.5% (active).

With `CC1CCN(c2nc(CN3CCCCC3)nc3scc(-c4ccccc4)c23)CC1`, the inhibition is 65.8% (active).

For `CCSc1nnc(NC(=O)c2ccccc2)s1`, the inhibition is 85.4% (active).

For `COc1ccc2nc3oc(C(=O)Nc4ccc(OC)c(OC)c4)cc3cc2c1`, the inhibition was 36.3%.

Consider `CN(C)c1ccc(N2C(=O)CC(Sc3ccccc3C(=O)O)C2=O)cc1` (configuration not stated), for which the inhibition is 59.8% (active).

Take `CC(NC(=O)/C(C#N)=C/c1ccc([N+](=O)[O-])o1)c1ccccc1` (configuration not stated): the inhibition is 36.7%.

For the compound `CN(C)CCCN(C(=O)CCS(=O)(=O)c1ccccc1)c1nc2cc3c(cc2s1)OCO3`, the inhibition was 70.2% (active).

As to `CC1(C)Cc2c(c(N3CCOCC3)nc3sc4c(NCCN5CCOCC5)nnnc4c23)CS1`, the inhibition is 37.6%.

Consider `CCCc1cc(C(=O)Nc2cccc(Cl)c2)no1`, for which the inhibition was 81.6% (active).

Regarding `OC(CNCCC1C=Nc2ccccc21)Cn1c2ccc(Cl)cc2c2cc(Cl)ccc21` (configuration not stated), the inhibition was 53.8% (active).

As for `O=C(CCCN1C(=O)c2ccccc2C1=O)Oc1ccc(Cl)cc1`, the inhibition is 31.9%.

`CC(C)COC(=O)Nc1nnc(SCc2ccccc2F)s1`: the inhibition was 47.1%.

As for `O=C1C2C(C(=O)N1/N=C/c1ccc([N+](=O)[O-])o1)C1C=CC2C12CC2` (configuration not stated), the inhibition was 38.2%.

As for `Cc1ccc2c(Cl)c(C)c(N3CCCCC3)nc2n1`, the inhibition was 74.8% (active).

With `CCCN1CCN(CCCNC(=O)CCNC(=O)Cn2ccc3ccccc3c2=O)CC1`, the inhibition is 35.4%.

As for `CNCc1ccccc1Sc1cc(O)ccc1O`, the inhibition was 24.2%.

As for `CCCCCCCCCCCCCCCC[n+]1ccc(C(N)=O)cc1`, the inhibition was 80.4% (active).

Consider `O=C(COC(=O)C1(c2ccccc2F)CCCC1)N1CCOCC1`, for which the inhibition is 27.1%.

As to `Cc1ccc2c(c1)c1c3n2CCCNC3CCC1` (configuration not stated), the inhibition was 33%.

On to `COC(=O)C1=C(C)NC(C)=C(C(=O)OC)C1c1ccc(OC(=O)c2oc3ccccc3c2C)c(OC)c1`, for which the inhibition was 25.6%.

For `O=S(=O)(Nc1cccnc1)c1cccs1`, the inhibition is 25.8%.

Turning to `COc1ccc(N(C)C2=NS(=O)(=O)c3ccccc32)cc1`, the inhibition is 29.7%.

On to `Cc1ccc(N2C(=O)CC(Sc3ccccc3C(=O)O)C2=O)cc1` (configuration not stated), for which the inhibition is 26.1%.

Turning to `Cn1nnc(NC(=O)/C=C/c2ccco2)n1`, the inhibition is 45.4%.

Take `OC(CN1CCN(Cc2ccccc2)CC1)Cn1c2ccccc2c2ccccc21` (configuration not stated): the inhibition was 56.6% (active).

With `CN(C)CCN(Cc1ccccc1)c1nccc(N(C)C)c1C#N`, the inhibition was 26.8%.

Take `CCCCC(CC(O)COCCC)c1n[nH]c(=S)n1-c1ccccc1` (configuration not stated): the inhibition is 42%.

Take `COc1ccc(/C=N/N2CCOCC2)cc1COc1ccc(Cl)cc1`: the inhibition was 61% (active).

Regarding `Cc1cccc(C)c1OCCNC(=O)CCC(=O)c1ccccc1`, the inhibition was 31.6%.

For the compound `Cc1ccc(OCCCCN(C)Cc2ccccc2)c(Br)c1`, the inhibition is 54.8% (active).

As for `O=C1c2ccccc2C(O)N1c1cccnc1` (configuration not stated), the inhibition was 23.4%.

On to `CCCCCCOc1ccc(-c2ccc(C#N)cn2)cc1`, for which the inhibition was 37.6%.

On to `COc1cc(NC(=O)c2cccs2)cc(OC)c1`, for which the inhibition was 82% (active).

Take `CCOC(=O)c1c(C)[nH]c(N=Nc2cccc(C)c2)c1C`: the inhibition was 46.2%.

`CCOC(=O)c1c(/N=C/c2cc(OC)cc([N+](=O)[O-])c2O)sc(C)c1C`: the inhibition was 65.7% (active).

Take `Cc1ccc(Cn2nnnc2CN2CCC(c3nc4ccc(Cl)cc4[nH]3)CC2)cc1`: the inhibition was 31.4%.

For `CCCCN(CC)S(=O)(=O)c1ccccc1`, the inhibition is 8.05%.

As for `COc1ccc2c(c1)CC/C(=C/c1ccco1)C2=O`, the inhibition was 68.5% (active).

`C/C(=N\Nc1nc2c(s1)CCCC2)c1ccccc1`: the inhibition was 37.2%.

For `O=C(CCC1CCCCC1)N1CCN(Cc2ccc3c(c2)OCO3)CC1`, the inhibition was 67% (active).

With `CCOC(=O)c1ccccc1NC(=O)COc1cc(=O)n(CC)c2ccccc12`, the inhibition is 33.4%.

As to `CCOc1cc(/C=N/NC(=O)c2nn(C)cc2Br)ccc1OCc1ccccc1Cl`, the inhibition was 26.2%.

As to `O=C(c1ccc(S(=O)(=O)c2ccccc2)cc1)N1CCCCCC1`, the inhibition was 31.9%.

For `COC1=C(Nc2ccccc2)C(=O)c2ccccc2C1=O`, the inhibition was 26.2%.

As for `CC1CCCN(CCCOc2ccc(Cl)cc2Br)C1` (configuration not stated), the inhibition is 64.8% (active).

On to `CC1=C(OC(=O)c2ccc(Br)cc2)C(C)(C)C(c2ccccc2)OC1=O` (configuration not stated), for which the inhibition is 22%.

For `O=C(CN1CCN(c2ccccc2)CC1)Nc1ccc2c(c1)CCC2`, the inhibition is 21.1%.

For the compound `O=C1C=CCC(/C=C/c2ccccc2)O1` (configuration not stated), the inhibition was 63% (active).

`O=C(Nc1nc2c(c(=O)[nH]1)CCCC2)C1CC1`: the inhibition is 31.5%.

For the compound `O=C(Cn1cccc(C(F)(F)F)c1=O)c1ccc(Cl)cc1`, the inhibition was 20.5%.

As for `COCCCNCCOc1ccc(C(C)(C)c2ccccc2)cc1`, the inhibition is 64.7% (active).

For the compound `CCCCOc1ccc(C(=O)CCN2CCCCC2)cc1`, the inhibition was 32.5%.

Regarding `O=C(c1ccccc1)c1ccc(OCC(O)CNC2CCCc3ccccc32)cc1` (configuration not stated), the inhibition was 38.8%.

Take `COC(=O)COc1ccc(S(=O)(=O)NCCC2=CCCCC2)cc1Cl`: the inhibition was 40.1%.

For `Cc1[nH]c2ccccc2c1C(=O)CSc1nc2ncc(Cl)cc2[nH]1`, the inhibition is 36.2%.

For `O=C(Cc1noc2ccccc12)Nc1ccc(Cl)cc1`, the inhibition was 61.3% (active).

`CC(C)CN=Cc1c(O)c([N+](=O)[O-])cc2oc3c(c12)CCCC3`: the inhibition is 28.2%.

With `C=CCc1ccc(OCCCOc2ccc(C)cc2OC)c(OC)c1`, the inhibition is 31.8%.

As to `O=C(NC(Nc1nc2ccc([N+](=O)[O-])cc2s1)(C(F)(F)F)C(F)(F)F)c1ccccc1Cl`, the inhibition was 100% (active).

As for `COc1ccc2cc(/C=N/O)c(Cl)nc2c1`, the inhibition was 55% (active).

On to `CC(NC(=O)Nn1cnnc1)(C(F)(F)F)C(F)(F)F`, for which the inhibition is 26.3%.

As to `COc1ccc(/C=N/NC(=O)c2csc(-n3nc(C)cc3C(F)(F)F)n2)cc1`, the inhibition was 36.5%.

`Cc1c(Cl)cccc1NC(=O)c1cccc(OC(F)F)c1`: the inhibition is 68.8% (active).

`CCc1ccc(OCCNC(=O)OCc2ccccc2)cc1`: the inhibition is 57.6% (active).

In the case of `O=C(O)CC(Cn1cnnn1)c1ccccc1` (configuration not stated), the inhibition was 29.3%.

Turning to `COc1ccc(NC(=O)N2CCC(CO)(CC3CCCCO3)CC2)c(OC)c1` (configuration not stated), the inhibition is 40.4%.

Regarding `C=CCc1cc(Cl)ccc1OCCOCCNCCOC`, the inhibition was 50.9% (active).

`CCOC(=O)c1c(-c2ccccc2)nc2ccccn12`: the inhibition was 99.1% (active).

For the origin of these results see PubChem BioAssay AID488857 (Sanford-Burnham Center for Chemical Genomics, 2010).
